Source: PubChem BioAssay (Tox21)
Results filed as inconclusive are left out. Activity calls are given as the source filed them. Unless noted, calls follow the shape of the dose curve; as a rule, active = well fitted curve in the direction sought with a large enough effect in the repeat runs; inconclusive = weak or mixed curves; inactive = no such curve, though single readings can be large; an effect the other way counts as inactive or inconclusive.

Columns and labels:
[1] = A CellTox Green Cytotoxicity Assay to monitor cytotoxicity in HepG2 cells - 8 hour (AID 1224890); conditions: CellTox Green fluorescence; series mostly up to 76.8 µM; also: nearly all actives have a fitted effect of over 45% in size
Method in brief: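 Real-time cytotoxicity: fluorescence of a cell-impermeant cyanine dye binding DNA of dead HepG2 cells, measured repeatedly (0–40 h) during compound exposure at 37 C. Cells seeded 600/well with reagent, dosed after 5 h.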

[2] = qHTS assay to identify small molecule antagonists of the estrogen receptor alpha (ER-alpha) signaling pathway using the BG1 cell line in the presence of 0.1 nM 17-beta-estradiol - cell viability counter screen (AID 1259241); conditions: VM7Luc4E2 (BG1) viability, CellTiter-Fluor protease, 22 h, 0.1 nM estradiol agonist added; series mostly up to 92.4 µM; also: nearly all actives have a fitted effect of over 40% in size
Method in brief: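 Cells were plated and left 24 hr, compounds in DMSO were pinned in, 17beta-estradiol was added to 0.1 nM final, and after 22 hr CellTiter-Fluor reagent was added for 30 min before fluorescence was read.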

[3] = qHTS assay to identify small molecule antagonists of the androgen receptor (AR) signaling pathway using the MDA cell line in the presence of 0.5 nM R1881 - cell viability counter screen (AID 1259242); conditions: MDA-kb2 viability, CellTiter-Fluor protease fluorescence, 16 h; series mostly up to 92.4 µM; also: nearly all actives have a fitted effect of over 45% in size
Method in brief: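 Live-cell protease activity was measured by CellTiter-Fluor fluorescence after 30 min. Before that, MDA-kb2 MMTV-luciferase cells had 16 hr at 37C without CO2, exposed to test compounds and 0.5 nM R1881 final.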

[4] = qHTS assay to identify small molecule HDAC inhibitors (AID 1259364); conditions: HCT-116 HDAC-Glo I/II luminescence, 2 h; series mostly up to 92.4 µM; also: top concentration of the series differs between compounds; nearly all actives have a fitted effect of over 45% in size
Method in brief: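 Luminescence read after 30 min room-temperature HDAC-Glo incubation measures cellular class I/II HDAC activity. Compounds were applied for 2 hr at 37 C to HCT-116 wild-type cells seeded the day before.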

[5] = qHTS assay to identify small molecule HDAC inhibitors - cell viability counter screen (AID 1259365); conditions: HCT-116 viability, CellTiter-Glo ATP luminescence, 2 h; series mostly up to 92.4 µM; also: nearly all actives have a fitted effect of over 50% in size
Method in brief: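 Counter screen in wild-type HCT-116 cells: compounds dissolved in DMSO are pin-transferred onto overnight-plated cells and left 2hr at 37C. ATP-based CellTiter-Glo luminescence then measures viable cells.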

[6] = qHTS assay to identify small molecule agonists of the sonic hedgehog signaling (Shh) pathway - cell viability counter screen (AID 1259366); conditions: NIH/3T3 Gli1-Luc viability, CellTiter-Fluor, 24 h; series mostly up to 92.4 µM; also: nearly all actives have a fitted effect of over 50% in size
Method in brief: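 Cells are plated at 2,000 per well and left 4hr at 37C, 5% CO2 before compound addition. After 23hr of treatment, CellTiter-Fluor reagent is added for 1hr at 37C and fluorescence is measured.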

[7] = qHTS assay to identify small molecule antagonists of the sonic hedgehog signaling (Shh) pathway - cell viability counter screen (AID 1259367); conditions: NIH/3T3 Gli1-Luc viability, CellTiter-Fluor, 24 h; series mostly up to 42.5 µM; also: nearly all actives have a fitted effect of over 55% in size
Method in brief: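 Viability was read by CellTiter-Fluor fluorescence in the same wells, reagent added 23 hr into compound treatment and incubated 1 hr at 37C. The 3T3 Gli1-Luc reporter cells (2,000/well) received conditioned medium after compound and ran 24 hr.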

[8] = qHTS assay to identify small molecule agonists of the sonic hedgehog signaling (Shh) pathway (AID 1259368; calls by dose curve;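 also: NIH/3T3-derived 3T3Gli1-Luc cells carrying a stable Gli1-driven firefly luciferase reporter; nearly all actives have a fitted effect of over 15% in size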); conditions: NIH/3T3 Gli1-Luc reporter, luciferase, 24 h; series mostly up to 92.4 µM
Method in brief: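 Luminescence was read after 30 min at room temperature with luciferase reagent. Before that, 3T3Gli1-Luc cells (NIH/3T3 clone, stable Gli1-Luc reporter; 2,000/well) were exposed to compounds for 24 hr at 37C, 5% CO2, compounds being added 4 hr post-plating.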

[9] = qHTS assay to identify small molecule antagonists of the sonic hedgehog signaling (Shh) pathway (AID 1259369; calls by dose curve; also: nearly all actives have a fitted effect of over 45% in size); conditions: NIH/3T3 Gli1-Luc reporter, Shh antagonist, luminescence 24 h; series mostly up to 42.5 µM
Method in brief: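 Antagonist mode: compound added to 3T3 Gli1-Luc cells followed by conditioned-medium stimulation, 24 h at 37 C, 5% CO2. Inhibition taken as loss of Gli1-driven luciferase luminescence.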

[10] = qHTS assay to identify small molecule agonists of the androgen receptor (AR) signaling pathway in the presence of an antagonist - cell viability counter screen (AID 1259379); conditions: MDA-kb2 viability, CellTiter-Fluor, 16 h; series mostly up to 92.4 µM;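 also: MDA-kb2 human breast cancer cells carrying an MMTV luciferase reporter; nearly all actives have a fitted effect of over 25% in size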
Method in brief: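 Cytotoxicity counter-screen run in the same wells as the nilutamide-challenged (3.0 µM final) AR agonist assay in MDA-kb2 cells. Compounds tested at 15 concentrations for 16 h, 37 °C without CO2; CellTiter-Fluor fluorescence read.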

[11] = qHTS assay to identify small molecule agonists of the estrogen receptor beta (ER-beta) signaling pathway - cell viability counter screen (AID 1259380); conditions: ER-beta-bla HEK293T viability, CellTiter-Glo luminescence, 16 h; series mostly up to 92.4 µM; also: nearly all actives have a fitted effect of over 30% in size
Method in brief: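 Cell viability counter screen: CellTiter-Glo luminescence (30 min, room temperature) measured in the same wells as the beta-lactamase readout, after 16 hr compound exposure at 37C of ER-beta-bla HEK293T cells in 2% charcoal-stripped FBS medium.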

[12] = qHTS assay to identify small molecule antagonists of the estrogen receptor beta (ER-beta) signaling pathway - cell viability counter screen (AID 1259382); conditions: ER-beta-UAS-bla HEK293T viability, CellTiter-Glo luminescence, 16 h; series mostly up to 92.4 µM;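 also: HEK293T cells carrying ER-beta-UAS-bla reporter stimulated with estradiol; nearly all actives have a fitted effect of over 55% in size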
Method in brief: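 Cytotoxicity was measured in the same wells by CellTiter-Glo luminescence after 30 min at room temperature. Cells were ER-beta-bla HEK293T in charcoal-stripped serum, given compound together with 1 nM E2 and incubated 16 h at 37C.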

[13] = qHTS assay to identify small molecule agonists or antagonists of the thyroid stimulating hormone receptor (TSHR) signaling pathway - wild type cell line counter screen (AID 1259384; calls by dose curve); conditions: HEK293 wild type, cAMP HTRF counter-screen; series mostly up to 92.4 µM
Method in brief: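 Counter screen in untransfected Hek293: compounds (15-point titration, triplicate) plus phosphodiesterase inhibitor Ro20-1724 added after 18 h plating; 30 min RT. Intracellular cAMP via competitive d2/cryptate immunoassay, 1 h incubation.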

[14] = target: Estrogen receptor beta (Homo sapiens) (UniProt Q92731); test: qHTS assay to identify small molecule agonists of the estrogen receptor beta (ER-beta) signaling pathway (AID 1259377; active = well fitted activation curve with a large enough effect in the signal ratio in the repeat runs, not every such curve was filed as active; the % refers to the signal ratio); conditions: ER-beta-UAS-bla HEK293T, beta-lactamase FRET ratio, 16 h; series mostly up to 42.5 µM
Sequence of Estrogen receptor beta (Homo sapiens) (Q92731 whole entry, looked up, the tested form may be a part): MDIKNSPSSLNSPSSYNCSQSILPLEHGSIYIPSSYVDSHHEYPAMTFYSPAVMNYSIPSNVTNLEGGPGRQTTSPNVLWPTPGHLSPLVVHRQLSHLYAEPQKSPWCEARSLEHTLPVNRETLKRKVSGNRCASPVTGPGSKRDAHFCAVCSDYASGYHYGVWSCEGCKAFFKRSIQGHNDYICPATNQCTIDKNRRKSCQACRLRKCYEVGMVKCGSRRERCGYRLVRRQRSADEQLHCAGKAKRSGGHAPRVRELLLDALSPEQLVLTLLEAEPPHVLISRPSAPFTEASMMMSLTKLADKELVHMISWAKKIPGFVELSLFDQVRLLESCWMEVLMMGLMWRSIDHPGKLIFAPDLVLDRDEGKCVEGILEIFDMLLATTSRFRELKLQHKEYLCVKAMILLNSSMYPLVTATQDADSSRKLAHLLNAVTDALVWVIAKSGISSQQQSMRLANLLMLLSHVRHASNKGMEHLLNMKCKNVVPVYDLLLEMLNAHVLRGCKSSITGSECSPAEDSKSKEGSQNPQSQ
Method in brief: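 Agonist mode cell assay in GripTite HEK293T cells expressing an ER-beta fusion that drives beta-lactamase from an Upstream Activator Sequence; 16 hr compound exposure at 37C, then 2 h LiveBLAzer B/G FRET substrate at room temperature, fluorescence read-out.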

[15] = target: Estrogen receptor beta (Homo sapiens) (UniProt Q92731); test: qHTS assay to identify small molecule antagonists of the estrogen receptor beta (ER-beta) signaling pathway (AID 1259378; active = well fitted inhibition curve with a large enough effect in the signal ratio in the repeat runs, not every such curve was filed as active; the % refers to the signal ratio); conditions: ER-beta-UAS-bla HEK293T, beta-lactamase FRET ratio, 16 h; series mostly up to 92.4 µM
Method in brief: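 Antagonist mode: compounds added to beta-lactamase reporter HEK293T ER-beta-UAS cells stimulated with E2 (1nM final), 16 hr at 37C. LiveBLAzer B/G FRET substrate, 2 hours room temperature, fluorescence read-out.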

[16] = target: Androgen receptor (Homo sapiens) (UniProt P10275); test: qHTS assay to identify small molecule antagonists of the androgen receptor (AR) signaling pathway using the MDA cell line in the presence of 0.5 nM R1881 (AID 1259243); conditions: MDA-kb2 MMTV-luciferase, R1881 0.5 nM, 16 h; series mostly up to 42.5 µM; also: nearly all actives have a fitted effect of over 50% in size
Sequence of Androgen receptor (Homo sapiens) (P10275 whole entry, looked up): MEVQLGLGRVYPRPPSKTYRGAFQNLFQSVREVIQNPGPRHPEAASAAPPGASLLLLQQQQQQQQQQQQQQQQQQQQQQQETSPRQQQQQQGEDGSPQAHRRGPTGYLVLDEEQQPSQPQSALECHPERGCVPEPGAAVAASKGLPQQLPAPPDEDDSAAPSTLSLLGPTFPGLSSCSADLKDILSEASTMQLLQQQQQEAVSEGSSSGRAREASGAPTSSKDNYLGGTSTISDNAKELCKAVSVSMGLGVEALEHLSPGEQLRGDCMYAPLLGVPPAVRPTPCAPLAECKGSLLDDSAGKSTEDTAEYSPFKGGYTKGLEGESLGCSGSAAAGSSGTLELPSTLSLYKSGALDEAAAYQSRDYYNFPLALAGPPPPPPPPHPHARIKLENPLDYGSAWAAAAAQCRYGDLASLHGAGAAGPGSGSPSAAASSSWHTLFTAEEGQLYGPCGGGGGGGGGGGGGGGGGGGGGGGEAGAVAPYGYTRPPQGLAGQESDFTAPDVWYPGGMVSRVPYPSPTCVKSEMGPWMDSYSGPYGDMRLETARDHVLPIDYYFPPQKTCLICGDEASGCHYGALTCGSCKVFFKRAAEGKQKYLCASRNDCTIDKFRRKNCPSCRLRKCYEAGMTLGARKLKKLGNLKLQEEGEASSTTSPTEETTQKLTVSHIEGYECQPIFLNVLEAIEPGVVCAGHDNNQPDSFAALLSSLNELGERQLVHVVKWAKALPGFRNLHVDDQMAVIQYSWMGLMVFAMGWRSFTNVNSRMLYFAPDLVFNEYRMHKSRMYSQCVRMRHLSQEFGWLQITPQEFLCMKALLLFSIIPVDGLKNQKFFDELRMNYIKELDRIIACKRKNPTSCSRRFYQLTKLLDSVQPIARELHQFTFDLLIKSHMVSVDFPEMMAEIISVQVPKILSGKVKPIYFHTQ
Method in brief: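 Luminescent reporter readout (ONE-Glo, 30 min, room temperature) after 16 hr co-treatment of MDA-kb2 cells with test compounds and 0.5 nM R1881 final, at 37C without CO2. The MMTV-driven luciferase responds to both AR and GR.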

[17] = target: Estrogen receptor (Homo sapiens) (UniProt P03372); test: qHTS assay to identify small molecule antagonists of the estrogen receptor alpha (ER-alpha) signaling pathway using the BG1 cell line in the presence of 0.1 nM 17-beta-estradiol (AID 1259244); conditions: VM7Luc4E2 (BG1) ERE-luciferase, antagonist mode, 0.1 nM E2, 22 h; series mostly up to 92.4 µM; also: nearly all actives have a fitted effect of over 50% in size
Sequence of Estrogen receptor (Homo sapiens) (P03372 whole entry, looked up): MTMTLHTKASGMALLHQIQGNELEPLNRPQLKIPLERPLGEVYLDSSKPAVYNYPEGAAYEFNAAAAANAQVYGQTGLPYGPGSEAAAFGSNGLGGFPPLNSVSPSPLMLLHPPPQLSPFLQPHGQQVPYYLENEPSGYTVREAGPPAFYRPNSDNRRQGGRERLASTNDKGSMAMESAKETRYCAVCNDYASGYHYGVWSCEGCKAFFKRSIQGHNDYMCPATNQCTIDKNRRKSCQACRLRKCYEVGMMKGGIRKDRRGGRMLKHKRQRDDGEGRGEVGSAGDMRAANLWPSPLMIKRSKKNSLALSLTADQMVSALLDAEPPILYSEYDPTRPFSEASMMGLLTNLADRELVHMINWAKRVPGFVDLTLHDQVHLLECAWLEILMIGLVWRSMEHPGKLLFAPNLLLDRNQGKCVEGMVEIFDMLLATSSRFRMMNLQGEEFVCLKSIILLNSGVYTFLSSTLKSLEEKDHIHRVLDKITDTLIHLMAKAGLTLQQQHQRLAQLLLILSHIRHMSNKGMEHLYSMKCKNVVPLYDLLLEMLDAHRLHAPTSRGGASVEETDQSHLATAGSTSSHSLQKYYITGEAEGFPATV
Method in brief: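 Luciferase luminescence (ONE-Glo, 30 min at room temperature) was read after 22 hr at 37C exposure to compounds plus 17beta-estradiol at 0.1 nM final. Cells were VM7Luc4E2 with endogenous ER-alpha and an ERE-driven luciferase, pre-cultured 5 days in hormone-depleted medium.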

[18] = target: Androgen receptor (Homo sapiens) (UniProt P10275); test: qHTS assay to identify small molecule agonists of the androgen receptor (AR) signaling pathway in the presence of an antagonist (AID 1259381; calls by dose curve; also: nearly all actives have a fitted effect of over 15% in size); conditions: MDA-kb2 MMTV-luciferase, AR agonist + nilutamide, 16 h; series mostly up to 42.5 µM
Method in brief: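 Agonist-mode confirmation run against 3.0 uM final nilutamide: compounds titrated at 15 concentrations onto MDA-kb2 MMTV-luciferase reporter cells. Luminescence measured with ONE-Glo following 16 hr incubation, 37C, 0% CO2.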

[19] = target: Estrogen receptor (Homo sapiens) (UniProt P03372); test: qHTS assay to identify small molecule agonists of the estrogen receptor alpha (ER-alpha) signaling pathway in the presence of an antagonist (AID 1259383; calls by dose curve; also: top concentration of the series differs between compounds; nearly all actives have a fitted effect of over 15% in size); conditions: VM7Luc4E2 cells, ERE-luciferase, +ICI-182,780, 22 h; series mostly up to 92.4 µM
Method in brief: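 Agonist-mode confirmation run in the presence of 10.0nM (final) ICI-182,780 antagonist. The reporter was ERE-driven luciferase in VM7Luc4E2 cells, grown in charcoal-stripped serum. Cells were exposed to 15-concentration compound series for 22hr, then ONE-Glo luminescence was read.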

Measured: Potency

NC(=O)c1ccc([N+](=O)[O-])cc1
not listed: [14] | [15] | [16] | [17] | [18] | [19]
inactive: all other assays above

COC(=O)CC(C)=O
not listed: [4] | [9] | [16] | [17] | [18] | [19]
inactive: all other assays above

CCc1ccc(O)c(OC)c1
not listed: [14] | [16] | [17] | [18] | [19]
inactive: all other assays above

OC[C@]1(O)OC[C@@H](O)[C@H](O)[C@@H]1O
not listed: [6] | [12] | [14] | [15] | [16] | [17] | [18] | [19]
inactive: all other assays above

O=C(c1ccccc1)C1CCCCC1
not listed: [1] | [14] | [15]
inactive: all other assays above

C=CCOCC(CC)(CO)COCC=C
not listed: [8] | [12] | [16] | [17] | [18] | [19]
inactive: all other assays above

O=C(CCCN1CCC(O)(c2cccc(C(F)(F)F)c2)CC1)c1ccc(F)cc1
not listed: [11] | [12] | [14] | [15] | [16] | [17] | [18] | [19]
inactive: all other assays above
